The source of these data is PubChem BioAssay.

Experiment [1] can be described thus: viability loss in pontine glioma line – cell-based, SU-DIPG-XVII, MIPE5.0, CellTiter-Glo, qHTS, dose response (AID 1347060; cut-off not given, nearly all actives have AC50 up to about 26 µM;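 on AC50: cells exposed to compound for 48 hours before viability readout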). The conditions noted are these: CellTiter-Glo ATP luminescence.
A short description of experiment [2]: viability loss in pontine glioma line – cell-based, SU-DIPG-XIII, MIPE4.0, CellTiter-Glo, qHTS, dose response (AID 1347061; cut-off not given, nearly all actives have AC50 up to about 37 µM;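 further: cells exposed to compound for 48 hours before readout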). Conditions: CellTiter-Glo ATP luminescence.
Experiment [3] can be described thus: viability loss in pontine glioma line – cell-based, JHH-DIPG-1, MIPE4.0, CellTiter-Glo, qHTS, dose response (AID 1347062; cut-off not given, nearly all actives have AC50 up to about 27 µM;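 on AC50: cells exposed to compound for two days before readout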). The conditions noted are these: JHH-DIPG-1 viability, CellTiter-Glo ATP luminescence.
The nature of experiment [4]: viability loss in pontine glioma line – cell-based, SU-DIPG-XXV, MIPE5.0, CellTiter-Glo, qHTS, dose response (AID 1347065; cut-off not given, nearly all actives have AC50 up to about 26 µM;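 further: cells exposed to compound for 48 hours before ATP readout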). The conditions noted are these: CellTiter-Glo ATP luminescence.
A short description of experiment [5]: JHH-DIPG-1 glioma cell viability, MIPE5.0 library, CellTiter-Glo luminescence, qHTS (AID 1347067; cut-off not given, nearly all actives have AC50 up to about 26 µM;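 further: cells exposed to compound for 48 hours before readout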). Conditions: JHH-DIPG-1 glioma viability, CellTiter-Glo ATP luminescence.
Experiment [6] can be described thus: growth inhibition of DIPG cells – cell-based, MIPE5.0 library, qHTS (AID 1347068; cut-off not given, nearly all actives have IC50 up to about 30 µM). Conditions: SU-DIPG-XXV viability.
Experiment [7] can be described thus: viability loss with induced miR-34 in A549 – imaging, A549 dox-inducible miR-34, nuclei and caspase counts, primary screen (AID 1347080;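 active means compounds whose cell count with miR-34 switched on is under 0.7 times the count with it off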). The conditions noted are these: A549 miR-34 inducible, Hoechst nuclei count, 48 h.
Experiment [8] is described as follows: MELAS cybrid and Rieske KO viability enhancers – cell-based, MELAS cybrids, Rieske KO mouse fibroblasts, CellTiter-Glo, primary screen (AID 1508586;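 active means mean z-score across replicates of 1.96 or higher in either the MELAS or the Rieske mutant cell line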;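 further: z relative to plate mean and SD of compound and empty wells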). Conditions: low glucose.
Experiment [9] is described as follows: growth inhibition of DIPG cells – cell-based, MIPE4.0 library, CellTiter-Glo luminescence, qHTS (AID 1347066; cut-off not given, nearly all actives have AC50 up to about 30 µM;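 further: cells exposed to compound for 48 hours before readout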). Conditions: SU-DIPG-VI viability, CellTiter-Glo ATP luminescence.
Experiment [10] is described as follows: viability loss in pontine glioma line – cell-based, SU-DIPG-IV, MIPE4.0, CellTiter-Glo, qHTS, dose response (AID 1347063; cut-off not given, nearly all actives have AC50 up to about 30 µM;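 further: compound exposure lasted 48 hours before the viability readout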). The conditions noted are these: CellTiter-Glo ATP luminescence.
The nature of experiment [11]: viability loss in pontine glioma line – cell-based, SU-DIPG-XIII, MIPE5.0, CellTiter-Glo, qHTS, dose response (AID 1347064; cut-off not given, nearly all actives have AC50 up to about 23 µM;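 on AC50: cells exposed to compound for 48 hours before the viability read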). Conditions: CellTiter-Glo ATP luminescence.
Experiment [12] can be described thus: compounds altering HSF1 focus formation in cells – imaging, Selleck Cancer Library (AID 1347162; in the data active means plate-normalised HSF1 focus index below about 0.46). Conditions: human cells, HSF1 nuclear foci imaging, at 10 µM; SSMD: measured here: HSF1 foci SSMD mean; cell count: measured here: cell number; plate-normalised HSF1 focus index: stronger effect = lower value.
The nature of experiment [13]: drug combination growth inhibition, ovarian cancer – cell-based, oncology-focused library, rucaparib conditional, profiling panel (AID 1508598). The conditions noted are these: patient-derived ovarian cancer cells, CellTiter-Glo viability, 144 h, stronger effect = lower value.
Where [14] appears, read: stronger effect = lower value, cell number ratio, induced over uninduced.
[15] abbreviates: measured here: relative caspase fold change +Dox/-Dox.
Setting [16] is: measured here: total cells with miR-34 induction, stronger effect = lower value.
The mark [17] stands for this setting: measured here: total cells without miR-34 induction.
[18] abbreviates: MELAS cybrid survival, CellTiter-Glo 48 h, stronger effect = higher value.
Setting [19] is: Rieske KO mouse fibroblast survival, CellTiter-Glo 72 h.

“And” between values parts separate entries of the source, which are not always exact repeats. Equal values may be shown once. Results filed as inconclusive are left out. The source made the active and inactive calls.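 How the source made its calls, unless noted: active means normalized viability below 100% at a tested concentration; inactive means the rest.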

In the case of `CC(C)C[C@H](CC(=O)O)C(=O)N[C@@H](Cc1c[nH]c2ccccc12)C(=O)N[C@@H](C)c1ccccc1`, the call in experiment [1], in experiment [2], in [3], in [5] and in experiment [6] was inactive. Besides, the AC50 in experiment [4] is 16.6 µM (active).

Take `CC1CCC(C(=O)N(c2cc(C#CC(C)(C)C)sc2C(=O)O)C2CCC(O)CC2)CC1` (stereo not given): the values for the AC50 in experiment [1] and in [5] were 26.3 µM (active) and 23.5 µM (active), respectively. The compound was called inactive in [2] and in experiment [3]. In addition, the fold change in experiment [7] (setting [14]) is 0.937 (inactive); in experiment [7] (setting [15]), 0.832. The cell count in [7] (setting [16]) came to 7690; in experiment [7] (setting [17]) it was 8210. Moreover, the z-score in experiment [8] (setting [18]) is 0.177 (inactive); in [8] (setting [19]) it was -0.0881.

For `CN(C)c1ccc(C2Nc3ccc4ccccc4c3C3=C2C(=O)CC(C)(C)C3)cc1Br` (stereo not given), the compound was called inactive in [1], in experiment [2], in [3], in [9] and in experiment [5].

In the case of `Cc1ccc2c(c1)C(=O)[C@]1(O)CCN(c3ccccc3)C1=N2`, the AC50 in experiment [1] was 14.8 µM (active). For the same compound, the compound was classed as inactive in experiment [2], in [3], in experiment [9], in experiment [5] and in [6]. In addition, the fold change in experiment [7] (setting [14]) is 0.934 (inactive) and 0.847 (inactive); in [7] (setting [15]) it was 0.749 and 0.315. For the same compound, the cell count was 6020 and 6690 in [7] (setting [16]); 6450 and 7900 in experiment [7] (setting [17]). Further, the z-score in experiment [8] (setting [18]) was -0.292 (inactive); in [8] (setting [19]) it was -2.56.

`Nc1ccc(C(=O)c2cc3c(ccc4ccccc43)[nH]2)cc1`: the AC50 in experiment [1] is 3.82 µM (active); in experiment [2], 23.5 µM (active); in [3] it was 8.33 µM (active); in experiment [4], 2.15 µM (active); in experiment [5], 5.39 µM (active).

For `Cc1cnc(-c2cc(N3CCN(C(=O)CCS(C)(=O)=O)CC3)ncc2Cl)c(C)c1`, the result in experiment [1], in experiment [2], in [10], in [11], in [4] and in [9] was inactive. Moreover, the compound was classed as inactive in [5] and in [6]. The values for the fold change in experiment [7] (setting [14]) and in [7] (setting [15]) were 0.856 (inactive) and 0.666, respectively. The cell count in experiment [7] (setting [16]) came out at 8550; in experiment [7] (setting [17]) it was 10000. The z-score is -0.296 (inactive) in [8] (setting [18]) and 0.28 in [8] (setting [19]).

Regarding `CCOC(=O)[C@@H](N)Cc1ccc(-c2cc(O[C@H](c3ccc(Cl)cc3-n3ccc(C)n3)C(F)(F)F)nc(N)n2)cc1`, the AC50 is 11.8 µM (active) in experiment [1]; 26.4 µM (active) in experiment [10]; 20.9 µM (active) in experiment [11]; 13.2 µM (active) in experiment [4]; 16.6 µM (active) in experiment [9]; 13.2 µM (active) in experiment [5]. Besides, the call in experiment [2] was inactive.

Regarding `CCN(C(=O)c1c(O)c2c(Cl)cccc2n(C)c1=O)c1ccccc1`, the AC50 is 8.33 µM (active) in experiment [1] and 14.8 µM (active) in [3]. Also, the outcome in [2], in experiment [11] and in experiment [9] was inactive. Further, the values for the fold change in [7] (setting [14]) and in [7] (setting [15]) were 0.884 (inactive) and 0.907, respectively. Besides, the figures for the cell count in experiment [7] (setting [16]) and in [7] (setting [17]) were 8690 and 9820, respectively. The z-score is -0.321 (inactive) in experiment [8] (setting [18]) and 0.483 in experiment [8] (setting [19]).

Regarding `Cc1ccc(C(C)(O)c2nc3ccccc3s2)c(C)c1` (stereo not given), the result in [1], in experiment [2], in experiment [3], in [11], in experiment [9] and in experiment [5] was inactive. For the same compound, in experiment [6], the outcome was inactive.

For `CCn1c(-c2nonc2N)nc2cncc(CNC3CCNCC3)c21`, the result in experiment [1], in experiment [2], in experiment [3], in experiment [9], in experiment [5] and in experiment [6] was inactive.

Consider `CC[C@H](NC(=O)[C@H](C)NC)C(=O)N1C[C@@H](O)C[C@H]1Cc1c(-c2[nH]c3cc(F)ccc3c2C[C@@H]2C[C@H](O)CN2C(=O)[C@H](CC)NC(=O)[C@H](C)NC)[nH]c2cc(F)ccc12`, for which the compound was classed as inactive in experiment [1], in [2], in experiment [11], in [4], in experiment [9] and in [5]. The outcome in experiment [6] was inactive. The AC50 in [10] was 0.0662 µM (active).

As to `Cc1cccc(-c2[nH]c(C(C)(C)C)nc2-c2ccc3nccnc3c2)n1`, the call in experiment [1] and in experiment [6] was inactive. Moreover, the AC50 is 2.35 µM (active) in experiment [2]; 20.9 µM (active) in [10]; 9.34 µM (active) in experiment [11]; 10.5 µM (active) in experiment [4]; 4.69 µM (active) in experiment [9]; 5.9 µM (active) in experiment [5]. Further, the fold change in experiment [7] (setting [14]) was 1.02 (inactive) and 0.895 (inactive); in experiment [7] (setting [15]), 0.491 and 0.704. The cell count in experiment [7] (setting [16]) was 4120 and 3500; in experiment [7] (setting [17]), 4050 and 3910; in [12], 7730. In addition, the SSMD in experiment [12] came to 1.52. The plate-normalised HSF1 focus index in [12] is 1.09 (inactive). The figures for the z-score in [8] (setting [18]) and in experiment [8] (setting [19]) were -0.318 (inactive) and -0.927, respectively. The viability is 121% (inactive) in [13] (at 0.000305 µM, OCI-C5x cells, with rucaparib 10 µM, 100% = cells with rucaparib alone); 111% (inactive) in experiment [13] (at 0.000305 µM, OCI-C5x cells, without rucaparib); 101% (inactive) in experiment [13] (at 0.000305 µM, OCI-P5x cells, with rucaparib 20 µM, 100% = cells with rucaparib alone); 95.1% (active) in [13] (at 0.000305 µM, OCI-P5x cells, without rucaparib); 106% (inactive) in experiment [13] (at 0.00122 µM, OCI-C5x cells, with rucaparib 10 µM, 100% = cells with rucaparib alone); 112% (inactive) in experiment [13] (at 0.00122 µM, OCI-C5x cells, without rucaparib). Moreover, the viability in experiment [13] (at 0.00122 µM, OCI-P5x cells, with rucaparib 20 µM, 100% = cells with rucaparib alone) was 100% (active); in experiment [13] (at 0.00122 µM, OCI-P5x cells, without rucaparib), 98.3% (active); in [13] (at 0.00488 µM, OCI-C5x cells, with rucaparib 10 µM, 100% = cells with rucaparib alone) it was 120% (inactive); in [13] (at 0.00488 µM, OCI-C5x cells, without rucaparib), 113% (inactive); in experiment [13] (at 0.00488 µM, OCI-P5x cells, with rucaparib 20 µM, 100% = cells with rucaparib alone), 99.5% (active); in experiment [13] (at 0.00488 µM, OCI-P5x cells, without rucaparib), 98.9% (active). Further, the viability in experiment [13] (at 0.0195 µM, OCI-C5x cells, with rucaparib 10 µM, 100% = cells with rucaparib alone) was 119% (inactive); in experiment [13] (at 0.0195 µM, OCI-C5x cells, without rucaparib) it was 116% (inactive); in experiment [13] (at 0.0195 µM, OCI-P5x cells, with rucaparib 20 µM, 100% = cells with rucaparib alone) it was 103% (inactive); in experiment [13] (at 0.0195 µM, OCI-P5x cells, without rucaparib) it was 95% (active); in experiment [13] (at 0.0781 µM, OCI-C5x cells, with rucaparib 10 µM, 100% = cells with rucaparib alone) it was 121% (inactive); in experiment [13] (at 0.0781 µM, OCI-C5x cells, without rucaparib), 111% (inactive). Besides, the viability in experiment [13] (at 0.0781 µM, OCI-P5x cells, with rucaparib 20 µM, 100% = cells with rucaparib alone) is 101% (inactive); in [13] (at 0.0781 µM, OCI-P5x cells, without rucaparib), 97.3% (active); in [13] (at 0.313 µM, OCI-C5x cells, with rucaparib 10 µM, 100% = cells with rucaparib alone), 119% (inactive); in experiment [13] (at 0.313 µM, OCI-C5x cells, without rucaparib), 111% (inactive); in experiment [13] (at 0.313 µM, OCI-P5x cells, with rucaparib 20 µM, 100% = cells with rucaparib alone), 112% (inactive); in experiment [13] (at 0.313 µM, OCI-P5x cells, without rucaparib), 102% (inactive). Moreover, the viability in experiment [13] (at 1.25 µM, OCI-C5x cells, with rucaparib 10 µM, 100% = cells with rucaparib alone) is 124% (inactive); in experiment [13] (at 1.25 µM, OCI-C5x cells, without rucaparib), 117% (inactive); in experiment [13] (at 1.25 µM, OCI-P5x cells, with rucaparib 20 µM, 100% = cells with rucaparib alone) it was 121% (inactive); in experiment [13] (at 1.25 µM, OCI-P5x cells, without rucaparib), 98.6% (active); in experiment [13] (at 5 µM, OCI-C5x cells, with rucaparib 10 µM, 100% = cells with rucaparib alone), 139% (inactive); in experiment [13] (at 5 µM, OCI-C5x cells, without rucaparib) it was 142% (inactive). Moreover, the viability in [13] (at 5 µM, OCI-P5x cells, with rucaparib 20 µM, 100% = cells with rucaparib alone) is 120% (inactive); in experiment [13] (at 5 µM, OCI-P5x cells, without rucaparib), 90.7% (active).
